Each structure is given as a SMILES string. Screen size: about 2,500 compounds; about 1,100 (44%) were called active. The set was probably picked from earlier hits. The list shows a part of the results. A number with no mark means an inactive call.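 How the source made its calls: active means inhibition above 50% at 4 µM in the single-point screen; inactive means inhibition of 50% or less.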

The experiment can be described thus: blockers of TNF-a NF-kB luciferase induction – cell-based, HEK293T NF-kB-Luc, luminescence, selectivity assay for NOD1/NOD2 signaling inhibitor project, primary screen (AID 1852). As to conditions: TNF-a induced, 14 h, at 4 µM, hits give high values.
Turning to `O=C(Nc1cccc(Br)c1)c1ccc(Cl)c(S(=O)(=O)N2CCOCC2)c1`, the inhibition (in general, the change of the read-out against control, counted positive when it falls) was 45.4%.
With `Cc1ccc(-c2c(C#N)c(N)n3c(nc4ccccc43)c2C#N)cc1` the figure was 33.8%.
Under `COc1ccc(-c2nnc(NC(=O)c3ccc(F)cc3)o2)cc1` stands 102% (active); under `COc1ccc(C(=O)Nc2nnc(S(=O)(=O)N(C)Cc3ccc(F)cc3)s2)cc1OC`, -1%; under `COc1cc(/C=C/[N+](=O)[O-])ccc1OCc1cccc(C(=O)O)c1`, 46%.
Under `Cc1c(CCC(=O)O)c(=O)oc2cc(OCc3ccccc3Br)ccc12` stands 75.3% (active); under `CC(=O)c1c(C)n(-c2ccccc2)c2ccc(O)cc12`, 68% (active).
With `O=C(CN1CCCCCC1)Nc1ccc(Br)cn1`, the inhibition is -21.9%.
Under `O=C(Nc1ccccc1C(=O)O)c1cccc(NS(=O)(=O)c2ccc(Br)cc2)c1` stands 55.5% (active); under `COc1ccc(/C=C/c2cc(-c3ccc(C)cc3)o[n+]2C)cc1`, 30.9%.
`CCn1ccnc1CN1CCCC(C(=O)c2ccc3cc(OC)ccc3c2)C1` (centres undefined): the inhibition was 39.3%.
Under `N#Cc1ccc(C(=O)Nc2nc(-c3cccs3)c(C(=O)C(F)(F)F)s2)cc1` stands 70% (active); under `COc1cccc2sc(Nc3nc(-c4ccccn4)cs3)nc12`, 102% (active); under `COc1ccc2c(c1)-c1c(ssc1=S)C(C)(C)N2`, 92.8% (active).
As for `Cc1nn(-c2cc(C(F)(F)F)ccc2Cl)c2nc(C(Cl)(Cl)Cl)[nH]c(=O)c12`, the inhibition is 71.3% (active).
Consider `COc1cccc(-n2nnnc2S(C)(=O)=O)c1`, for which the inhibition is 79.5% (active).
With `Cc1sc(NC(=O)CSc2ncn(-c3ccccc3)n2)nc1-c1ccccc1` the figure was 33.1%; with `O=C(N/N=C/c1ccccc1O)c1cccc2ccccc12`, 99.3% (active); with `COC(=O)/C(=C\c1cc(OC)c(OC)c(OC)c1)c1nc2ccccc2[nH]1`, -13.3%.
With `COC(=O)c1ccc2nc(Nc3nc4c(F)cc(F)cc4s3)sc2c1` the figure was 35.5%; with `CC(=O)c1ccc(N2CCN(S(=O)(=O)c3ccc4c(c3)CC(C)N4C(=O)C3CC3)CC2)cc1` (centres undefined), 23.2%.
Under `CN1C(=O)/C(=C/c2ccccc2Cl)Sc2ccc(C(=O)N3CCCC3)cc21` stands 89% (active); under `Cc1ccc(NC(=O)Cc2ncc(C(F)(F)F)cc2Cl)cc1Cl`, -15.6%.
For the molecule `O=C(CCl)c1cc2c3c(c1)CC(=O)N3CCC2`, the inhibition is 90.7% (active).
Under `O=C(CCl)Nc1cccc(S(=O)(=O)N2CCCCCC2)c1` stands 30.6%; under `COc1ccc(Nc2oc(COc3ccccc3OC)nc2C#N)cc1`, 77.8% (active); under `COc1cccc(OCCOc2ccc(/C=C3/SC(=S)NC3=O)cc2)c1`, -114%.
Under `Cc1ccc(S(=O)(=O)N2CCN(c3ncnc4sccc34)CC2)cc1` stands 52.6% (active); under `COc1ccc(CNC(=O)c2cc3c(C)nc4ccccc4c3o2)c(OC)c1`, 62.8% (active).
